About 620 (0.19%) of roughly 320,000 compounds were called active. Inconclusive results (about 6%) are left out. Cut-off read from the data, not from the text of the source: active = activation above about 80%; inconclusive = between about 30% and that limit; inactive = weaker than that. Shown is part of a subset that was picked to be rich in actives.
Target: Transient receptor potential cation channel subfamily V member 1 (Homo sapiens) (UniProt Q8NER1)
Assay: HTS Assay for Compounds that Act as Agonists of the Vanilloid Receptor 1; note: 0% is about no effect
Settings: TRPV1-expressing cells, Fluo-8 calcium influx, agonist mode; at 8.33 µM; hits give high values
From the text: The transient receptor potential ion channel, family V, number 1, (TRPV1) is one of the most important molecular transducers of painful stimuli and a potential target for analgesic drug development. Although recent clinical trials with orthosteric antagonists have not produced a successful drug because of a hyperthermia side effect and their tendency to block thermal noxious pain, this ion channel is undeniably well placed in the pain pathway, and the idea of blocking pain signals before they enter the CNS is an excellent concept and of proven efficacy when TRPV1 agonists are used. We propose a new approach involving allosteric modulation to impose an activity-dependent constraint within the context of inflammation and tissue damage that would alter the responsiveness of the channel in a way that an orthosteric vanilloid antagonist cannot achieve. We believe that the allosteric modulator approach has not been explored for this target. The main goal of this proposal is to identify additional, new, potent allosteric modulators of TRPV1 that can be used to investigate TRPV1 function. Our recent report provides evidence of proof of concept, but the compounds are just at the edge of utility in terms of potency. […] The question of whether they can be used as analgesic agents is complex, but if suitable compounds are identified then testing for analgesic properties will be conducted. NIH Chemical Genomics Center [NCGC] NIH Molecular Libraries Probe Centers Network [MLPCN] MLPCN Grant: MH089480-1A1 Assay Submitter (PI): Michael Iadarola, National Institute of Dental and Cranofacial Research
Upon TRPV1 activation in TRPV1 cells, the channel opens and extracellular cations flow through the channel into the cytosol. A calcium binding dye (Fluo-8) becomes fluorescent when bound to calcium. This dye is pre-loaded into cells and is used as a marker for calcium influx. The amount of accumulated calcium is precisely quantified using the FDSS kinetic reader and the calcium dye. For the HTS assay, freshly prepared cells are plated at a density of 2000/well in 3 ul medium in 1536-well plates and cultured overnight at 35.5C. Cells will be loaded with 1 ul of the homogeneous calcium dye (ABD Bioquest) at room temperature for 40 to 90 minutes. Plates will be loaded into the FDSS kinetic reader and a 1 sec / cycle for 10 second baseline signal will be measured. Compound library will then be added with a pintool at 23 nl and measured kinetically for 3 minutes. This portion of the read is considered the agonist portion of the screen. Following the 3 minutes of incubation, an on board pipettor will deliver 1 ul of capsaicin for a final concentration equal to the EC20. Signal will be measured kinetically for an additional 2 minutes. This portion of the read is considered the allosteric enhancer portion of the screen. The FDSS reader has a standard filter set capable of measuring calcium bound Fluo-8 (ex=480 and em=520 nm).

Sequence of Transient receptor potential cation channel subfamily V member 1 (Homo sapiens) (Q8NER1 whole entry, looked up): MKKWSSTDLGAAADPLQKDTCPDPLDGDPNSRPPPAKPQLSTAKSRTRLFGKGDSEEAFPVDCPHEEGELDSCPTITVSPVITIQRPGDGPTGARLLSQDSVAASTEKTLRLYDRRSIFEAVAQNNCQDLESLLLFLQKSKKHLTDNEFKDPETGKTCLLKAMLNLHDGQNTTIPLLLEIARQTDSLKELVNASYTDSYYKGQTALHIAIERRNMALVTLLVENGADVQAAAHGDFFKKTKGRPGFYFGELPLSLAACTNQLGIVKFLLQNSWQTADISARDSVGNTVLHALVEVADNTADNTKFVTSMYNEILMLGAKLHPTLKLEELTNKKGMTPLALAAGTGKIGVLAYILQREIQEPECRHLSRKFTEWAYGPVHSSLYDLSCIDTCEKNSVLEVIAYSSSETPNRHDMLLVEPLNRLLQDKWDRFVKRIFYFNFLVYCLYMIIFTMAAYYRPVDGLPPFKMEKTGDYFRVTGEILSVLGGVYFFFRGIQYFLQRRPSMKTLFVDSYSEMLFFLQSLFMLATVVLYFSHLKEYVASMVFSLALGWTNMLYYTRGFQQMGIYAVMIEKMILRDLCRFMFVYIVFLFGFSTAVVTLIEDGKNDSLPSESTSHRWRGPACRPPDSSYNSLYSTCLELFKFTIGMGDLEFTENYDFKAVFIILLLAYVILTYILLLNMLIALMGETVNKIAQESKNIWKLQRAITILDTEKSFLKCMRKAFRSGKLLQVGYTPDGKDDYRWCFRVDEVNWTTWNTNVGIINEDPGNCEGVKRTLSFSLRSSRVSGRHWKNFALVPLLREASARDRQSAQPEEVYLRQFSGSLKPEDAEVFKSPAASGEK

Q: Which activation does the source give for `CCOC(=O)c1ccc(NC(=O)c2cccnc2)cc1` here?
A: -0.797% (inactive)

Q: For `O=c1c2ccccc2ccc2ccc(P(=O)(O)O)cc12`, which activation is on record?
A: -0.0431% (inactive)

Q: `COc1ccc2nc(NC(=O)c3ccc(Br)s3)sc2c1` was tested. Which activation did it give?
A: 97.1% (active)

Q: `Nc1cc(N)nc(SCC(=O)Nc2cccc(S(=O)(=O)N3CCCCC3)c2)n1` was tested. Which activation did it give?
A: 1.32% (inactive)

Q: `COc1ccc(OC)c(/C=N/NC(=O)c2ccc[n+](CC(=O)c3ccccc3)c2)c1` was tested. Which activation did it give?
A: -2.79% (inactive)

Q: `O=C(NCC1CCCO1)c1cc2c(s1)CCCC2` (stereo not drawn) was tested. Which activation did it give?
A: 17.2% (inactive)

Q: For `CN(C)CCOc1ccc(Cl)cc1C(C)(C)C`, which activation is on record?
A: 10.6% (inactive)

Q: Which activation does the source give for `Cc1cc(C(=O)COc2ccc(Br)cc2F)c(C)n1C1CC1` here?
A: 20.7% (inactive)

Q: `CCN(CC(=O)Nc1ccccc1OC)C(=O)CC1CC2CCC1C2` (stereo not drawn) was tested. Which activation did it give?
A: 23.5% (inactive)

Q: `COC(=O)c1cc(Oc2ccc(S(=O)(=O)N3CCOCC3)cc2[N+](=O)[O-])cc(C(=O)OC)c1` was tested. Which activation did it give?
A: -0.765% (inactive)

Q: Which activation does the source give for `Cc1ccc(S(=O)(=O)N2CC(O)C[C@H]2C(=O)OCC(=O)Nc2ccc(N3CCOCC3)cc2)cc1C` (stereo partly drawn) here?
A: -0.193% (inactive)

Q: `N#Cc1ccc(OCC(=O)NC(=O)NC2CCS(=O)(=O)C2)cc1` (stereo not drawn) was tested. Which activation did it give?
A: -0.359% (inactive)

Q: `CCCN(CC(=O)Nc1ccccc1C)C(=O)c1ccc2[nH]c3c(c2c1)CC(C)CC3` (stereo not drawn) was tested. Which activation did it give?
A: 3.39% (inactive)

Q: `CN(C(=O)CSc1nnc(-c2ccc3c(c2)OCO3)o1)C1CCS(=O)(=O)C1` (stereo not drawn) was tested. Which activation did it give?
A: 1.32% (inactive)

Q: How did the activation turn out when `O=C(Nc1ccncc1)c1cc(-c2ccccn2)nc2ccc(Br)cc12` was run?
A: 0.349% (inactive)

Q: With `CC(C)(C)c1ccc(C(=O)NCCC(=O)NCc2ccco2)cc1` as the compound, how does the activation read?
A: 25% (inactive)

Q: Which activation does the source give for `COc1cc(C(=O)OCC(=O)NC23CC4CC(CC(C4)C2)C3)cc(OC)c1OC` here?
A: 21.9% (inactive)

Q: For `O=C(/C=C\c1cn(-c2ccccc2)nc1-c1cccs1)N1CCOCC1`, which activation is on record?
A: 96.6% (active)

Q: `CCOC(=O)c1sc(N)c(C#N)c1COC(=O)C1=COCCO1` was tested. Which activation did it give?
A: -7.68% (inactive)

Q: For `CCOC(=O)[C@@H]1[C@H]2COc3cc(OC)ccc3[C@@H]2N2C(=O)N(c3cccc(C)c3)C(=O)[C@@]12C`, which activation is on record?
A: 2.6% (inactive)

Q: With `COc1ccc(CCC(=O)N2CCN(S(=O)(=O)c3ccc(OC)cc3)CC2)cc1` as the compound, how does the activation read?
A: 16.4% (inactive)

Q: For `O=C(N/N=C/c1cccc(Br)c1)c1ccc(N2CCCC2=O)cc1`, which activation is on record?
A: 14.1% (inactive)

Q: `Cc1cccc(N2C(=O)c3ccc(C(=O)Nc4cccc(C(=O)O)c4)cc3C2=O)c1` was tested. Which activation did it give?
A: -0.654% (inactive)

Q: `COc1ccc(S(=O)(=O)Nc2cccc3cccnc23)c(N)c1` was tested. Which activation did it give?
A: 7.86% (inactive)

Q: With `O=C(NCC(=O)N1CCCCCCC1)c1ccccc1Cl` as the compound, how does the activation read?
A: 4.74% (inactive)

Q: With `Cc1ncoc1C(=O)NCCC(c1ccccc1)c1ccccc1` as the compound, how does the activation read?
A: 98.7% (active)

Q: For `CCN(CC(=O)Nc1ccc(OC)cc1)C(=O)CSCc1ccc(C)cc1`, which activation is on record?
A: 12.3% (inactive)

Q: `CNS(=O)(=O)c1cccc(C(=O)OCCCC(=O)c2ccccc2)c1` was tested. Which activation did it give?
A: 4.36% (inactive)

Q: Which activation does the source give for `CCOC(=O)c1ccccc1NC(=O)COC(=O)C(Cc1c[nH]c2ccccc12)NC(C)=O` (stereo not drawn) here?
A: 17.5% (inactive)

Q: With `CC(C)(C)NC(=O)NCc1ccco1` as the compound, how does the activation read?
A: 4.24% (inactive)

Q: How did the activation turn out when `COc1ccc(Cl)cc1NC(=O)CCN1CCOCC1` was run?
A: -0.647% (inactive)

Q: How did the activation turn out when `Cc1cccn2c(=O)c3cc(C(=O)NCCN4CCOCC4)c(=N)n(Cc4cccnc4)c3nc12` was run?
A: 22.9% (inactive)

Q: Which activation does the source give for `COc1ccccc1CNS(=O)(=O)c1cc(C(=O)NCc2ccccn2)c(Cl)cc1Cl` here?
A: -2.79% (inactive)

Q: Which activation does the source give for `Cc1ccc(CN2CC(C(=O)N3CCN(S(=O)(=O)c4ccccc4)CC3)CC2=O)cc1` (stereo not drawn) here?
A: 0.927% (inactive)

Q: How did the activation turn out when `COc1cc2ccccc2cc1C(=O)N1CCOCC1` was run?
A: -0.849% (inactive)

Q: Which activation does the source give for `CCCCN(CC(=O)Nc1cccc(S(=O)(=O)N2CCCC2)c1)Cc1nc2ccccc2c(=O)[nH]1` here?
A: 26.8% (inactive)

Q: For `CC1CCc2sc(C(=O)NCC(c3ccco3)N3CCCCC3)cc2C1` (stereo not drawn), which activation is on record?
A: 26.2% (inactive)

Q: With `CC(=O)c1ccc(-c2ccc(Cn3c(C)nc4cc(N)c(C)nc43)cc2)cc1` as the compound, how does the activation read?
A: 4.86% (inactive)

Q: With `COc1ccc(C)cc1NC(=O)CN1c2cccc3cccc(c23)S1(=O)=O` as the compound, how does the activation read?
A: -0.498% (inactive)

Q: Which activation does the source give for `Cc1ccc2ccc3c(c2n1)NS(=O)(=O)c1ccccc1-3` here?
A: -1.69% (inactive)

Q: For `O=C(C1CC(=O)N(C2CCCC2)C1)N1CCN(c2cccc(C(F)(F)F)c2)CC1` (stereo not drawn), which activation is on record?
A: 9.27% (inactive)

Q: With `Cc1cccc(OCCC(=O)OCc2csc(CC(=O)Nc3ccccc3C)n2)c1` as the compound, how does the activation read?
A: 14.6% (inactive)

Q: How did the activation turn out when `CC(C)c1ccc(NC(=S)NC2CC3C=CC2C3)cc1` (stereo not drawn) was run?
A: 88.8% (active)

Q: How did the activation turn out when `CCN(CC)c1ccc(NC(=O)c2ccc(Cl)nc2)cc1` was run?
A: 82% (active)

Q: Which activation does the source give for `O=C(CSc1ncnc2sccc12)N1CCN(C(=O)c2cccs2)CC1` here?
A: 0.688% (inactive)

Q: Which activation does the source give for `CCc1ccc(/C=C2\SC(N3CCOCC3)=NC2=O)cc1` here?
A: 89.7% (active)

Q: `N#Cc1cccc(NC(=O)C2CCCN(C(=O)c3ccc(Cl)cc3)C2)c1` (stereo not drawn) was tested. Which activation did it give?
A: 11.9% (inactive)

Q: How did the activation turn out when `O=C(Nc1ccc(C(F)(F)F)cc1)c1cccc(-n2cnnn2)c1` was run?
A: 11.1% (inactive)

Q: Which activation does the source give for `O=C1C=C(c2cccc(Cl)c2O)C[C@@H](c2ccc(F)cc2)C1` here?
A: 15.9% (inactive)

Q: With `COc1cccc(N2CCN(CC(=O)Nc3ccnn3C3CCCC3)CC2)c1` as the compound, how does the activation read?
A: 1.23% (inactive)

Q: How did the activation turn out when `CN(C)c1ccc(/C=C2\NC(=S)N(Cc3ccccc3)C2=O)cc1` was run?
A: 82.1% (active)

Q: How did the activation turn out when `Cn1cccc1-c1nc2ccccc2n1C` was run?
A: -1.64% (inactive)

Q: For `COc1ccccc1C(CNC(=O)c1cccc(S(=O)(=O)Nc2ccc(F)cc2)c1)N(C)C` (stereo not drawn), which activation is on record?
A: 1.81% (inactive)

Q: Which activation does the source give for `COc1ccc(NC(=O)Cn2cc(C(=O)c3ccncc3)c(=O)c3cc(C)ccc32)cc1Cl` here?
A: 3.63% (inactive)

Q: `COc1ccccc1Nc1nnc(SC(C)C(=O)NC2CC2)s1` (stereo not drawn) was tested. Which activation did it give?
A: 0.405% (inactive)

Q: For `CC(C)c1nc(N2CCOCC2)c(C#N)c2c1COC(C)(C)C2`, which activation is on record?
A: 13.5% (inactive)

Q: For `COc1ccc(CSc2nc(N3CCOCC3)c3c(c2C#N)CC(C)(C)OC3)cc1`, which activation is on record?
A: 80.5% (active)

Q: With `Oc1ccc(Cl)cc1C1C=C(c2ccc3c(c2)OCO3)NC(c2ccc(F)c(Br)c2)N1` (stereo not drawn) as the compound, how does the activation read?
A: 6.1% (inactive)

From PubChem BioAssay AID540275 (National Center for Advancing Translational Sciences (NCATS), 2011)
